About 770 (37%) of roughly 2,100 compounds were called active.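 The calls were made as follows: active = by-eye trace score of 1 for enhancers or -1 for inhibitors, so actives lie on both sides (some results past the limit were not filed as active); inactive = score 0, or 3 fluorescent, or 4 baseline rise.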 Some of the results follow.
Molecular target: G protein-activated inward rectifier potassium channel 2 (Homo sapiens) + G protein-activated inward rectifier potassium channel 1 (Homo sapiens) (UniProt P48051+P48549)
Assay: GIRK1/2 thallium flux modulators, retest, confirmation, cell-based, HEK293 rmGlu8/hGIRK1/2, FluoZin-2 (AID 623911)
Details: HEK293 rmGlu8/hGIRK1/2, thallium flux FluoZin-2; actives lie on both sides; glutamate co-added at its EC20 level

G protein-activated inward rectifier potassium channel 2 (Homo sapiens) + G protein-activated inward rectifier potassium channel 1 (Homo sapiens), sequence (P48051 whole entry, looked up): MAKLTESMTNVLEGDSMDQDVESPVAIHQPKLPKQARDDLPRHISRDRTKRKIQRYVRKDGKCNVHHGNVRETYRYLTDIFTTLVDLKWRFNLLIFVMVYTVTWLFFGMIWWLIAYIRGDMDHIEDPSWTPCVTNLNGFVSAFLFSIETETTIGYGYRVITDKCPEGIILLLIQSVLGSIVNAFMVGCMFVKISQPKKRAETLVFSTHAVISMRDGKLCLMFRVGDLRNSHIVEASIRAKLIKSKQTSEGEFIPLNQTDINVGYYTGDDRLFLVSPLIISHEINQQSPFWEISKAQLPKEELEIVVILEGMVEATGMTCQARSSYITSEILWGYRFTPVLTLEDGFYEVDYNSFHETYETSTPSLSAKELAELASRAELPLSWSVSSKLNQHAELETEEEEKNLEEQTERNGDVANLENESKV
G protein-activated inward rectifier potassium channel 2 (Homo sapiens) + G protein-activated inward rectifier potassium channel 1 (Homo sapiens), sequence (P48549 whole entry, looked up): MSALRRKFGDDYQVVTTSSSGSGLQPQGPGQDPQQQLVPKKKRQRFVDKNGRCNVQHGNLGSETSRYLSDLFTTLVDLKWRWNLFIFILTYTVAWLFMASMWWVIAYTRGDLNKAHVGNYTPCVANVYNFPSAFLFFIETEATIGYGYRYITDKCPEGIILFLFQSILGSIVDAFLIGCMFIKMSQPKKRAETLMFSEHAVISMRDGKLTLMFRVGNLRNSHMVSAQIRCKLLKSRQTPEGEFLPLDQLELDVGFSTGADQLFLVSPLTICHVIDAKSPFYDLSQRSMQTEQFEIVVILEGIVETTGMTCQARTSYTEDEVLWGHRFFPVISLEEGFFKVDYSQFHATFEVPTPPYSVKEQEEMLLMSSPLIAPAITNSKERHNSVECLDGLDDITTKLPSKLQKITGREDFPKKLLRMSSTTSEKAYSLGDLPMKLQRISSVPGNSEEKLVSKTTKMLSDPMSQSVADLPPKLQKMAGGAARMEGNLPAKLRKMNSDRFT

Manual score, inactive:
CN(C)CCNC(=O)c1cc2c(s1)-c1ccccc1OC2 0
COc1cccc(N2CCN(c3c4c(nc5ncnn35)CCC4)CC2)c1 0
CN1C(=O)c2oc3ccccc3c(=O)c2C1c1ccccn1 (configuration not stated) 0
Cc1cccc(NC(=O)CN(c2ccc(C(C)C)cc2)S(=O)(=O)c2c(C)nn(C)c2C)n1 -0.5
CCOC(=O)C1=NNC(C(=O)c2ccc(OC)cc2)C1c1ccccc1 (configuration not stated) 0
CC(C)(C)OC(=O)COc1cc(O)c2c(=O)cc(-c3ccccc3)oc2c1 0
Cn1c(=O)c2c(nc(-n3ccnc3)n2Cc2ccccc2)n(C)c1=O 0
CN(C)C(=O)CSc1cccc2cccnc12 0
Cc1ccc(S(=O)(=O)N/N=C/c2ccc(OC3CSC3)cc2)cc1 0
Cc1cccc(N2CCN(C(=O)c3ccc(Cl)c(S(=O)(=O)N4CCc5ccccc5C4)c3)CC2)c1C 0
Clc1ccc(OCCn2ccnc2)c(Cl)c1 0
Fc1ccccc1NC(=S)N/N=C/c1ccccc1Br 0
Fc1ccccc1/C=N/NC(=S)Nc1ccc(Cl)cc1Cl 0
CC(C)CC(=O)Nc1cccc2c1C(=O)N(c1ccccc1)C2=O -0.5
Cc1ccc(Cn2c(SCC(=O)NCC3CCCO3)nc3c(sc4ccccc43)c2=O)cc1 (configuration not stated) 0.5
COC(=O)C1CCCN1C(=O)c1cccs1 (configuration not stated) 0
COc1ccc(/C=C/c2nc3sc4c(c3c(=O)o2)CCC4)cc1 3
CS(=O)(=O)Nc1ccc(C2=NN(C(=O)C3CCCCC3)C(c3cccs3)C2)cc1 (configuration not stated) -0.5
N#CC(C#N)=C1C=C2C=C(N3CCCCC3)CCC2CC1 (configuration not stated) 3
Cc1ccc2c(c1)NC(=O)CC(c1ccccc1)=N2 0
COc1cc(C(=S)N2CCCC2)cc(OC)c1OS(=O)(=O)c1ccc(NC(C)=O)cc1 0
O=C(NNc1ccccc1Br)C(=O)n1ccc2ccccc21 0
CC(NC(=O)COc1ccccc1)C(=O)NC1=NCCS1 (configuration not stated) 0
COc1ccc(OC)c(C2C(C(=O)c3cc4ccccc4o3)=C(O)C(=O)N2c2cc(C)on2)c1 (configuration not stated) 0
CCOc1ccccc1NC(=O)CSc1nnc(-c2ccccn2)n1Cc1ccco1 0
O=C(CNC1CCCCCC1)Nc1ccc(N2CCCC2)cc1 0
Cc1c(NC(=S)NC(NC(=O)CC(C)C)C(Cl)(Cl)Cl)c(=O)n(-c2ccccc2)n1C (configuration not stated) 0
CCOc1ccc(-c2nc(-c3cccnc3)no2)cc1OCC 0
CC1CCCC(n2c(=S)[nH]c3ccccc3c2=O)C1C (configuration not stated) 3
CCOC(=O)C(CC)n1cnc2c(nnn2-c2ccc(OC)cc2)c1=O (configuration not stated) 0
COC(=O)NC(=S)Nc1ccc(Oc2ccc(Cl)cc2Cl)c(Cl)c1 0
O=C(Nc1ccc(F)cc1)c1cccnc1N1CCOCC1 0
O=C(COc1ccc(Cl)cc1Cl)NNC(=S)Nc1ccc(F)cc1 0
CC(c1ccc(F)cc1)n1c(-c2ccc3ccccc3n2)n[nH]c1=S (configuration not stated) 0.5
O=C(Nc1ccccc1-c1nnn(CC(=O)N2CCc3ccccc3C2)n1)C1CCC1 0
CC1CCN(c2c([N+](=O)[O-])c(=O)oc3ccccc23)CC1 0
Clc1ccc(/C=N/Nc2nc(Cl)nc3ccccc23)cc1 0
Cn1c(=O)c(NCCO)c2c3c(cccc31)C(=O)c1ccccc1-2 3
Cc1ccc(C2CC2C(=O)NNC(=S)Nc2cccc(C)c2)cc1 (configuration not stated) 0
Cc1ccc(N2CC(C(=O)N/N=C/c3sccc3C)CC2=O)cc1 (configuration not stated) 0.5
C#CCSc1nnc(-c2cccc3ccccc23)o1 0
Cc1cccc(OCc2nnc(SCC(=O)N3CCc4ccccc43)n2C)c1 0
CC(C)c1nc(N2CCOCC2)c(C#N)c2c1CCCC2 0
O=C(Cc1csc(Nc2nc(=S)[nH]c3ccccc23)n1)NCc1ccccc1Cl 0
Cc1cccc(NC(=O)COc2ccc(Br)cc2/C=N/O)c1 0
Cc1cc2nc(CCN(C(=S)NCC(C)C)C3CCCC3)[nH]c2cc1C 0
Cc1ccccc1/C=c1\s/c(=C\C(=O)C(C)(C)C)[nH]c1=O 0
CC12CCC(C(=O)N(CSC(=S)N/N=C\c3ccccc3Cl)C1=O)C2(C)C (configuration not stated) 0.5
CC(/C=N/NC(=O)c1c(Br)cnn1C)=C\c1ccccc1 0.5
N#C/C(=C\c1ccc(N2CCOCC2)o1)c1nc2ccccc2[nH]1 3
CCCCOC(=O)Nc1ccc(C(=O)OCCC)cc1 0
Cc1ccccc1C(=O)NC(=S)Nc1ccc(Oc2ccc(Cl)cc2)cc1 0
Cc1c(N2C(=O)CS/C2=N\N=C\c2ccccc2O)c(=O)n(-c2ccccc2)n1C 0
COC(=O)c1ccccc1NC(=S)NC(=O)COc1ccc(C)cc1 0
CC1=CC(=O)OC1Cc1ccncc1 (configuration not stated) 0
COc1cc(OC)cc(C(=O)NC(=S)NCCc2ccccc2)c1 0
N#CC1=C(N)SC(N)=C(C#N)C1CCc1ccccc1 0
O=C1CS/C(=N\C(=O)N2c3ccccc3Sc3ccccc32)N1 0
Cc1ccc(C)c(Nc2c([N+](=O)[O-])cc(C(=O)N3CC(=O)Nc4ccccc43)cc2[N+](=O)[O-])c1 0
O=c1c2cc(Cl)ccc2[nH]c(=S)n1Cc1cccs1 0
CCCOC(=O)c1ccc(-c2c(C)noc2-c2ccc(OC)cc2O)o1 0
CCn1c(-c2cc(-c3cccc(OC)c3)nc3ccccc23)n[nH]c1=S 0
CCOC(=O)C1CCN(C(=O)CN(c2ccc(Cl)c(C(F)(F)F)c2)S(C)(=O)=O)CC1 0
CSC1=NSC2=NC(=O)/C(=C/c3coc4ccccc4c3=O)C(=N)N12 3
CC12CC3CC(C)(C1)CC(C(=O)NC(=S)N1CCOCC1)(C3)C2 0.5
O=C(COc1ccc(Cl)cc1Cl)Nc1ccccn1 0
O=C(Cc1ccccc1)NC(=S)Nc1cccc(C(F)(F)F)c1 0
CSC(=O)NC12CC3CC(CC(C)(C3)C1)C2 0
CN(Cc1ccccc1)C(=S)NC(=O)C1CCCCC1 0

Manual score, active:
Cc1sc2nc(C(C)C)nc(SCC(=O)N3c4ccccc4CC3C)c2c1C (configuration not stated) 1
CCOC(=O)Cc1csc(NC(=S)NC(=O)C(C)(C)C)n1 1
CC1CCCN(C(C(=O)Nc2ccc3c(c2)OCO3)c2ccccc2)C1 (configuration not stated) -1
COc1ccc(NC(=O)CSc2nc3ccccc3c(=O)n2CCCN2CCCCC2)c(OC)c1 -1
CCCn1c(=N)c(C(=O)NCc2ccc3c(c2)OCO3)cc2c(=O)n3cccc(C)c3nc21 -1
CCCN(CCC)CCCOC(=O)c1ccc(Cl)cc1Cl -1
O=C(NC(=S)N1CCCCC1)c1cccs1 1
O=C(c1ccccc1Oc1ccccc1)N1CCN(c2ccccc2)CC1 -1
CCCn1c(C)cc(/C=C(\C#N)C(=O)OCC(=O)Nc2cccc(OC)c2)c1C 1
S=c1[nH]nc(-c2ccco2)n1/N=C/c1ccc(Cl)cc1Cl 1
Fc1ccc(/C=N/n2c(-c3cccs3)n[nH]c2=S)cc1 1
CCOc1ccc(C(=O)NC(=S)N(Cc2ccccc2)Cc2ccccc2)cc1 1
CCCc1nc2ccccc2c(=O)n1/N=C/c1c(C)[nH]n(-c2ccc(C)cc2)c1=O 1
Cc1cccc(C(=O)NNC(=O)C(=O)NC(C)(C)C)c1 1
CCNC(=S)Nc1scc(-c2ccccc2)c1C(=O)OCC 1
C=CCn1c(=S)[nH]c2ccc(Br)cc2c1=O 1
CCCCn1c(=S)[nH]c2c(oc3ccc(Cl)cc32)c1=O 1
S=C(Nc1cccc(Cl)c1)Nc1ccccc1Oc1ccccc1 1
CCCN1C(=O)/C(=C/c2ccc(C)s2)NC1=S 1
Cc1ccc([N+](=O)[O-])cc1NC(=S)NC(=O)c1ccco1 1
CCc1ccccc1N(C)C(=O)CCc1nc(-c2ccc(C)cc2)no1 -1
Cc1ccc(C(=O)CC(=O)COc2ccc(Cl)cc2C)cc1 1
CCOc1ccccc1Nc1nnc(Cc2ccccc2Cl)c(=O)[nH]1 1
CCN(CC)CCCNC(=O)c1cc(-c2ccc(Cl)c(Cl)c2)on1 -1
O=C(Nc1nnc(-c2ccc3c(c2)CCCC3)o1)c1ccccc1 1
O=C(Nc1nnc(-c2cccs2)o1)c1cccc(C(F)(F)F)c1 1
Cc1ccc2nc(-c3ccc(O)cc3)c(Nc3ccc4c(c3)OCCO4)n2c1 -1
O=c1c2ccc(Cl)cc2nc(-c2cccc(C(F)(F)F)c2)n1O 1
CCNC(=S)Nc1nc2c(cc1C(=O)OCC)CCCC2 1
CCOC(=O)c1c(CNCCN(CC)CC)n(C)c2cc(Br)c(OC)cc12 -1
O=C(NC(=S)N1CCCc2ccccc21)c1ccc([N+](=O)[O-])cc1 1
O=C(Cc1csc(Nc2nc(=S)[nH]c3ccccc23)n1)NCc1cccc(Cl)c1 1
Cc1ccc(OCC(O)Cn2c(=N)n(Cc3ccccc3)c3ccccc32)cc1 (configuration not stated) -1
C=C(C)C1CC=C(C)/C(=N/NC(=O)COc2cccc(C)c2)C1 (configuration not stated) 1
C=CCSc1nc2sc3c(c2c(=O)n1CC)CCc1ccccc1-3 1
Cc1ccc(N(C(=O)CCC(=O)Nc2cc(C)on2)C(C(=O)NC2CCCC2)c2cccs2)cc1 (configuration not stated) -1
Fc1cccc(C2NN=C(c3ccccc3)S2)c1 (configuration not stated) 1
CCOc1ccc(-n2c(SC(C)C(=O)OC)nc3c(c2=O)SCC3)cc1 (configuration not stated) -1
